# Paper PMC7862700, “An all-to-all approach to the identification of sequence-specific readers for epigenetic DNA modifications on cytosine”
# What was measured:
# Assay in all cases: DAPPL (digital affinity profiling via proximity ligation, sequencing); 10 mM Tris-HCl pH 7.5, 50 mM NaCl, 1 mM DTT, 4% glycerol, room temperature, 30 min; GST-TFs on glutathione beads, 16-mer random dsDNA library, 0.1% formaldehyde crosslink after washing; high values mean tight binding
# Details in all cases: protein: recombinant; tags: N-terminal GST; dsDNA, one strand shown
# GABPA = biological target: T1, GABPA (Homo sapiens, UniProt Q06546 1-454)
# T1 sequence: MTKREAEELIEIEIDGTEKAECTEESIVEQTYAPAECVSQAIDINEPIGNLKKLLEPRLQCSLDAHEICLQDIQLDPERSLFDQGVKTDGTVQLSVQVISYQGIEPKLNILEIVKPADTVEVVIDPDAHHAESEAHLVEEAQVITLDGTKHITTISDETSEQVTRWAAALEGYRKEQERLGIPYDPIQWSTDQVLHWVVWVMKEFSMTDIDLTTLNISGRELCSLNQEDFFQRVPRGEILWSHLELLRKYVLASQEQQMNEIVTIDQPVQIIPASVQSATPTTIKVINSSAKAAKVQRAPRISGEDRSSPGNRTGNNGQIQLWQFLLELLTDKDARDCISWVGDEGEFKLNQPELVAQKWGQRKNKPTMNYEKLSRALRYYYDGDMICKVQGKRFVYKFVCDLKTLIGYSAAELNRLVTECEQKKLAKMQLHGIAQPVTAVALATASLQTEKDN
# In short: (§1)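 Human transcription factors were made in yeast as GST fusions, captured on glutathione beads and barcoded with DNA. With a tag-only sample included, the pool was incubated with 200 nmole of a random double-stranded 16-mer DNA library in Tris/NaCl/DTT/glycerol buffer at room temperature for 30 min, then crosslinked with 0.1% formaldehyde after washing, ligated by proximity, amplified and sequenced. For binding signal, each hexamer's read frequency for a factor is divided by its frequency for the tag-only sample.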
# ELF1 = ELF1 (Homo sapiens, UniProt P32519 1-619)
# In short: as §1
# EHF = biological target: T2, EHF (Homo sapiens, UniProt Q9NZC4 1-300)
# T2 sequence: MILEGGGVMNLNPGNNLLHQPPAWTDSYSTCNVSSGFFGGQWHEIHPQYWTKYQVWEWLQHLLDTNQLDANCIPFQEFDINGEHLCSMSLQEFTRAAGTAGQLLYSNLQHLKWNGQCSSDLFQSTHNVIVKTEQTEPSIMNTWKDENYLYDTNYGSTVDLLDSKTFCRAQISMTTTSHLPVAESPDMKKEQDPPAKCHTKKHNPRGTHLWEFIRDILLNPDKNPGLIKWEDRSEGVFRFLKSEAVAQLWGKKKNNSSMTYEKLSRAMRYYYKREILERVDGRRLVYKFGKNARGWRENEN
# In short: as §1
# SPIC = biological target: T3, SPIC (Homo sapiens, UniProt Q8N5J4 1-248)
# T3 sequence: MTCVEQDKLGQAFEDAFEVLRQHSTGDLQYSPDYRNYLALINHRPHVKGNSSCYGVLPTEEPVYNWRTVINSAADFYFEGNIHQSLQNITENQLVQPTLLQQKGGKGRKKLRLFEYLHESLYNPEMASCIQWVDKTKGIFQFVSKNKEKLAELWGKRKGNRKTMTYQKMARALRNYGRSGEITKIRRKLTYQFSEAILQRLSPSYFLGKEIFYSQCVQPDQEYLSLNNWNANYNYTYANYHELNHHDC
# In short: as §1
# ELF4 = ELF4 (Homo sapiens, UniProt Q99607 1-663)
# In short: as §1
# ELK4 = biological target: T4, ELK4 (Homo sapiens, UniProt P28324-2 1-405)
# T4 sequence: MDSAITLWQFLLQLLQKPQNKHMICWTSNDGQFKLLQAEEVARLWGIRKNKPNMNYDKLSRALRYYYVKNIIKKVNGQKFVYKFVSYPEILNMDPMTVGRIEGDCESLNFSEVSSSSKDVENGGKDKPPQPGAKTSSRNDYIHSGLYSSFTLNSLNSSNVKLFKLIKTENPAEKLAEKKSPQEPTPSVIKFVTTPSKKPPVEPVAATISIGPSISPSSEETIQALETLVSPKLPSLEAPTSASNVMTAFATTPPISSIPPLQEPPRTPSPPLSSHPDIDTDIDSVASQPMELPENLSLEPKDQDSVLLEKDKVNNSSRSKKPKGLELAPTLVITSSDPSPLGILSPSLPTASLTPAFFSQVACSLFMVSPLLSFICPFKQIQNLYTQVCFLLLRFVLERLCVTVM
# In short: as §1
# ELF3 = biological target: T5, ELF3 (Homo sapiens, UniProt P78545 1-371)
# T5 sequence: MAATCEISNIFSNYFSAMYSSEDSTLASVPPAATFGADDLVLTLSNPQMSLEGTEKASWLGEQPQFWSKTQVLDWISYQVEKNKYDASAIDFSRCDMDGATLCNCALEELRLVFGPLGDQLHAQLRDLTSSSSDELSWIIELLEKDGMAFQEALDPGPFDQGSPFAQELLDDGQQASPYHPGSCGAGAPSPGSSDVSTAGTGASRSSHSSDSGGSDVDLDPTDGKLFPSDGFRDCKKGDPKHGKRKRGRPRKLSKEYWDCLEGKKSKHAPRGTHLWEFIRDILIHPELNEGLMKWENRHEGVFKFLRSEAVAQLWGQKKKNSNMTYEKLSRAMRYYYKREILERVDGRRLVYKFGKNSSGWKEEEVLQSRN
# In short: as §1
# ERF = biological target: T6, ERF (Homo sapiens, UniProt P50548 1-548)
# T6 sequence: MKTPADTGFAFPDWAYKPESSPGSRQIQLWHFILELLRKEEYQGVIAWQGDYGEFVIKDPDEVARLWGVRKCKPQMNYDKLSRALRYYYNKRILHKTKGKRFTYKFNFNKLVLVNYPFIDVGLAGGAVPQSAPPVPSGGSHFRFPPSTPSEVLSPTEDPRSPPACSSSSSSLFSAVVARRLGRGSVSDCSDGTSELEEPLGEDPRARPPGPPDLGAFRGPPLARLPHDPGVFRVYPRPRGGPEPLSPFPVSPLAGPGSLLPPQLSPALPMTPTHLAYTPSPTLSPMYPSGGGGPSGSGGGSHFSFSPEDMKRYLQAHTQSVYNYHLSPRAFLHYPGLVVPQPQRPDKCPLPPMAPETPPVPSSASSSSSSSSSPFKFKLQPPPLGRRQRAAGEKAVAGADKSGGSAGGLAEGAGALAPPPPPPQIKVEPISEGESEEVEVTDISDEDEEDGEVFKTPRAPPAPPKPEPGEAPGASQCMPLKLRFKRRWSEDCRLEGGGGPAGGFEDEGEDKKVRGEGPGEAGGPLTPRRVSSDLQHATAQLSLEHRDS
# In short: as §1
# ETV3L = biological target: T7, ETV3L (Homo sapiens, UniProt Q6ZN32 1-361)
# T7 sequence: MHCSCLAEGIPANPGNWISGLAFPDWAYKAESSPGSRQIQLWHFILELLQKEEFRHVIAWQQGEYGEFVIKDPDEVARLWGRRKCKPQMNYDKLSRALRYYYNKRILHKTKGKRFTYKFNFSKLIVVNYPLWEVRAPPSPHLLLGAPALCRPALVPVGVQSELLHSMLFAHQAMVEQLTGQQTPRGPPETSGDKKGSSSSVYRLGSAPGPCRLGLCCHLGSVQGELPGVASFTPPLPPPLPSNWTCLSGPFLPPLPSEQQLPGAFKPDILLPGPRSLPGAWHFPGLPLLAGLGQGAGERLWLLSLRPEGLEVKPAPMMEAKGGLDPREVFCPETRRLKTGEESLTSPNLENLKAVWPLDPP
# In short: as §1
# ETS2 = biological target: T8, ETS2 (Homo sapiens, UniProt P15036 1-469)
# T8 sequence: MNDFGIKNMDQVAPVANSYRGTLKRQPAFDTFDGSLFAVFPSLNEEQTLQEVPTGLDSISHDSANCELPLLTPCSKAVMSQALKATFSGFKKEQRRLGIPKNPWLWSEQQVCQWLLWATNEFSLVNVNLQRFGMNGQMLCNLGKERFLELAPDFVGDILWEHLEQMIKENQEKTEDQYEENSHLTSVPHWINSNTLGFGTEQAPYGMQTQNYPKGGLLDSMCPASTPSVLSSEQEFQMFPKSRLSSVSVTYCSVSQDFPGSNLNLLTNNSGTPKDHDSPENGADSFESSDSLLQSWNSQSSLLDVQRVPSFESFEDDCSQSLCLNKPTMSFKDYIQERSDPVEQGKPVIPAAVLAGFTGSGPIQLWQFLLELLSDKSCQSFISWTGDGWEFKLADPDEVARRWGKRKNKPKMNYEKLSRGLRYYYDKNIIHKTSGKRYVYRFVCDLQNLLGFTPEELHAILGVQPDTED
# In short: as §1
# ETV7 = biological target: T9, ETV7 (Homo sapiens, UniProt Q9Y603 1-341)
# T9 sequence: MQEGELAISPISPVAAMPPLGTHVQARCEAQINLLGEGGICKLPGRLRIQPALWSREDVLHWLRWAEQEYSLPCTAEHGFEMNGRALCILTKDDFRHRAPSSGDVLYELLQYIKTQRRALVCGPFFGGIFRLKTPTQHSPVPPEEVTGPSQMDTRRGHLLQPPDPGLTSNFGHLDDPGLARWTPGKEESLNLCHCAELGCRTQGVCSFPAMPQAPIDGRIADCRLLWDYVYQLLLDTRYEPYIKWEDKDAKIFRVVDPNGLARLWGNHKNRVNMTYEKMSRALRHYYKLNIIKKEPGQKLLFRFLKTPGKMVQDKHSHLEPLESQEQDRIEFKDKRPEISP
# In short: as §1
# ETV6 = ETV6 (Homo sapiens, UniProt P41212 1-452)
# In short: as §1
# ELF4, sequence (Q99607 whole entry): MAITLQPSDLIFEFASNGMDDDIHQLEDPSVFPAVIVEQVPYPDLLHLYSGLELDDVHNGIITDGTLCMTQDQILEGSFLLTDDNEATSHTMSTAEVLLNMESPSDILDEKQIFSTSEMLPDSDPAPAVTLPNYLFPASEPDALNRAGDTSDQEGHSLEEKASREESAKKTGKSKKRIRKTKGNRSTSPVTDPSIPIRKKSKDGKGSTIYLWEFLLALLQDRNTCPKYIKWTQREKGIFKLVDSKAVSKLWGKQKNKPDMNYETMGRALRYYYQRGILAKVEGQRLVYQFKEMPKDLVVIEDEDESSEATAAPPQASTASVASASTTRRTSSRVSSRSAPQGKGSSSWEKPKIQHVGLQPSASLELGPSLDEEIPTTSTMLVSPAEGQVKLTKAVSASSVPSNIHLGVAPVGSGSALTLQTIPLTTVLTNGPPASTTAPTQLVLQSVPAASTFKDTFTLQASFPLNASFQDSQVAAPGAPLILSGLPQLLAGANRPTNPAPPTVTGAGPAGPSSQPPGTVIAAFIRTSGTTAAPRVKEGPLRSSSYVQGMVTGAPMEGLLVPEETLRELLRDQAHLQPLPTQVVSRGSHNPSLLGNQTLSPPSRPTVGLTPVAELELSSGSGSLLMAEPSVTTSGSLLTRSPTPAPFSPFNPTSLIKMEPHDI
# ELF1, sequence (P32519 whole entry): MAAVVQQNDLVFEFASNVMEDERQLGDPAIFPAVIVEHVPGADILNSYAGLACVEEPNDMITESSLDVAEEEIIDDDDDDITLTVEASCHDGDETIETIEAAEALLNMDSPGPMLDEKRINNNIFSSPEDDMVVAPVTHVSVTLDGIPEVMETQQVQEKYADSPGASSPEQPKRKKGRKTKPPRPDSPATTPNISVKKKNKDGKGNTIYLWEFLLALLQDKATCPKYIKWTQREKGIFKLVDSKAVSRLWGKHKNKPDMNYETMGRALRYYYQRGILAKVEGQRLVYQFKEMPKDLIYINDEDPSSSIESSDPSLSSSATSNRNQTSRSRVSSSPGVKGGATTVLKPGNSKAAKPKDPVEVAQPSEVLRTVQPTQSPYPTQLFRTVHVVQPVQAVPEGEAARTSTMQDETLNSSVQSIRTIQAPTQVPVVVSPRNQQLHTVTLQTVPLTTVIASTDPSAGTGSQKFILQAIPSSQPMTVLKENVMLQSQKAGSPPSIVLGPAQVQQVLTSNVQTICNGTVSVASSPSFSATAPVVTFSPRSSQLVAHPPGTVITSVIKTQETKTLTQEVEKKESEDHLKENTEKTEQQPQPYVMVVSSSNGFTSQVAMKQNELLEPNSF
# ETV6, sequence (P41212 whole entry): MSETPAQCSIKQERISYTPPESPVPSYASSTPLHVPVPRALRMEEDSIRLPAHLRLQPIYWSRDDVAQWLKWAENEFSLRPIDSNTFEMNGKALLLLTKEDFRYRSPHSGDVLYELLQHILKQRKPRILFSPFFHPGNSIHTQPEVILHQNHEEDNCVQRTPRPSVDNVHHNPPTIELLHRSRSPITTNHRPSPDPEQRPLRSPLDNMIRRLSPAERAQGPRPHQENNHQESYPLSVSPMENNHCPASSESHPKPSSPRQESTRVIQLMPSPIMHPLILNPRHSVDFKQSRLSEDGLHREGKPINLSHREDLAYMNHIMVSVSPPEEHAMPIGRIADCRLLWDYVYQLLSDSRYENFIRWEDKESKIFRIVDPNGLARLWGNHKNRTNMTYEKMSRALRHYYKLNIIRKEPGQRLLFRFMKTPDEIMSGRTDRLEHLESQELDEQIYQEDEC
sequence,measurement,setting,value
ACCTAG,binding signal,GABPA,"1.14 fold enrichment (6-mer frequency, TF over GST control)"
same,binding signal,ELF1,"1.06 fold enrichment (6-mer frequency, TF over GST control)"
same,binding signal,EHF,"1.04 fold enrichment (6-mer frequency, TF over GST control)"
same,binding signal,SPIC,"1.01 fold enrichment (6-mer frequency, TF over GST control)"
same,binding signal,ELF4,"1.06 fold enrichment (6-mer frequency, TF over GST control)"
same,binding signal,ELK4,"1.08 fold enrichment (6-mer frequency, TF over GST control)"
same,binding signal,ELF3,"1.02 fold enrichment (6-mer frequency, TF over GST control)"
same,binding signal,ERF,"1.06 fold enrichment (6-mer frequency, TF over GST control)"
same,binding signal,ETV3L,"1.05 fold enrichment (6-mer frequency, TF over GST control)"
same,binding signal,ETS2,"1.06 fold enrichment (6-mer frequency, TF over GST control)"
same,binding signal,ETV7,"1.11 fold enrichment (6-mer frequency, TF over GST control)"
same,binding signal,ETV6,"1.02 fold enrichment (6-mer frequency, TF over GST control)"
